Our source for the activation and Potency values is PubChem BioAssay (NCATS).

Inconclusive results are not listed. A call without a number means that no potency is given here. Activity calls are given as the source filed them. Calls follow the shape of the dose curve; as a rule, active = well fitted activation curve with a large enough effect; inconclusive = small, poorly fitted or top-dose-only effect, or another doubt; inactive = no such curve, though single readings can be large or run the other way.
Potency is read from the fitted curve at half-maximal effect.

This assay has as its target Rap guanine nucleotide exchange factor 3 (Homo sapiens) (UniProt O95398). The experiment in a line: Counterscreen qHTS for agonist of cAMP-regulated guanine nucleotide exchange factor 3 (EPAC1) (AID 1645889). Also: nearly all actives have a fitted effect of over 40% in size. Particulars: EPAC1 Rap1B-BODIPY-GDP exchange, fluorescence; series mostly up to 154 µM. A digest of the protocol:
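Measured: fluorescence of BODIPY-GDP bound to Rap1B, which falls as exchange proceeds. Conditions include 50 uM competing GDP, 5 and 30 min reads, and a later cAMP challenge for antagonist detection.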
On the technique in general: Counterscreens check selectivity or assay interference.
Turning to `O=C(O)c1cc(N/N=C/c2ccncc2)ccc1Cl`, the activation is 24.2% [at 30.8 µM] (inactive).

Take `Cc1ccccc1OCCC(=O)OCC(=O)N1CCN(S(=O)(=O)c2ccc(Cl)cc2)CC1`: the activation was 26.1% [at 30.8 µM] (inactive).

In the case of `COCCNC(=O)CS(=O)Cc1nc(-c2ccc(Cl)cc2)oc1C` (stereo not given), the activation is 14.9% [at 30.8 µM] (inactive).

Turning to `O=c1oc2ccccc2nc1/C=C(O)/C=C\c1ccccc1`, the activation was -0.436% [at 30.8 µM] (inactive).

For `Nc1[nH]c(C(=O)c2ccccc2)c(-c2ccccc2C(F)(F)F)c1C(=O)NCCc1cccs1`, the Potency result is “inactive”.

Consider `CCCOc1c(OC)cccc1C1CC(=O)Nc2cc(OC)c(OC)c(OC)c21` (stereo not given), for which the Potency entry was “inactive”.

As for `CCOc1nc(C)cc(C)c1S(=O)(=O)c1ccc(Cl)cc1`, the activation is 9.26% [at 30.8 µM] (inactive).

As for `COc1ccc2nc(N3CCN(C(=O)C4CC4)CC3)sc2c1`, the Potency entry is “inactive”.

Regarding `COc1cc(-c2c(CCO)sc3ccccc23)cc(OC)c1OC`, the activation was 8.02% [at 30.8 µM] (inactive).

As for `c1ccc(OCCCn2ccnc2)cc1`, the Potency result is “inactive”.

In the case of `CC(=O)Oc1c(Sc2ccccc2[N+](=O)[O-])c(C)nn1C(C)(C)C`, the Potency entry was “inactive”.

On to `C[C@@H](c1ccccc1)N1Cc2ccccc2Oc2cc(Br)ccc2S1(=O)=O`, for which the Potency result was “inactive”.

For the compound `O=C(N[C@@H](Cc1c[nH]c2ccccc12)C(=O)O)OCC1c2ccccc2-c2ccccc21`, the Potency entry is “inactive”.

Turning to `O=C(CN1C(=O)N/C(=C\c2ccccc2OCc2ccc(C(=O)O)cc2)C1=O)Nc1ccccc1F`, the activation is 19.6% [at 30.8 µM] (inactive).

Take `CN1C(=O)/C(=C\c2ccc(N(C)C)cc2)OC1=S`: the Potency is 15.8 µM (active).

Turning to `CC1CCCCC1NC(=O)COC(=O)c1c2c(nc3ccccc13)/C(=C/c1ccco1)CC2` (stereo not given), the Potency result was “inactive”.

On to `CCCc1[nH]nc2c1C(c1cccnc1)C(C#N)=C(N)O2` (stereo not given), for which the activation is -0.109% [at 30.8 µM] (inactive).

As for `C=CCn1c(CSCc2ccc(Cl)cc2Cl)nnc1SCC(=O)Nc1ccc(C(=O)O)cc1`, the activation is 4.51% [at 30.8 µM] (inactive).

For the compound `CC(Sc1ccc(Cl)cc1)C(=O)NNC(=O)c1csc(N2CCOCC2)n1` (stereo not given), the activation is 30.8% [at 30.8 µM] (inactive).

Regarding `COc1cc2c(cc1OC)C(c1ccccc1Cl)N(C)CC2` (stereo not given), the activation was 9.1% [at 30.8 µM] (inactive).

For `CC1Cc2cc(C(=O)O)ccc2O1` (stereo not given), the Potency entry is “inactive”.

In the case of `CC(C)OC(=O)c1c(-c2ccccc2)c(-c2ccccc2)nn(C)c1=O`, the Potency result was “inactive”.

As for `COc1ccccc1OCC(=O)Nc1cc(C(F)(F)F)ccc1-n1cncn1`, the activation is 5.31% [at 30.8 µM] (inactive).

Regarding `COc1nc(C)cc(C)c1S(=O)(=O)c1ccccc1C`, the Potency result was “inactive”.

For `O=c1c2ccccc2nc(/C=C/c2cccnc2)n1CCc1ccccc1`, the Potency result is “inactive”.

On to `CC(Oc1ccccc1)C(=O)Nc1nnc(S(=O)(=O)N2CCCCC2)s1` (stereo not given), for which the Potency entry is “inactive”.

As to `COc1cc(OC)nc(Oc2cccc(Cl)c2C)n1`, the Potency entry was “inactive”.

Consider `CCN(CC)c1nc(SCC(=O)O)nc(N(CC)CC)n1`, for which the Potency entry is “inactive”.

As for `C=CCOc1ccc(/C=C2\SC(=S)N(NS(=O)(=O)c3ccc(C)cc3)C2=O)cc1`, the Potency entry is “inactive”.

Regarding `O=C1S/C(=C\c2ccc(O)c([N+](=O)[O-])c2)C(=O)N1c1ccccc1Cl`, the Potency result is “inactive”.

With `O=C(NCCCn1ccnc1)c1cc(-c2cccnc2)nc2ccc(Br)cc12`, the Potency result is “inactive”.

As to `COC(=O)C1=C(C)N(Cc2ccco2)C(=O)/C1=C\c1ccc(N(C)C)cc1`, the Potency entry was “inactive”.

On to `Cc1ccc(NC(=O)c2cccc(NC(=O)/C=C/c3ccco3)c2)cc1C`, for which the activation was 5.53% [at 30.8 µM] (inactive).

`Cc1cc(Br)c2c(c1)C(O)(N1CCCCC1C)C(=O)N2` (stereo not given): the activation is 19.4% [at 30.8 µM] (inactive).

On to `CCCCNC(=O)Cn1nc(N2CCN(c3ccccc3OC)CC2)ccc1=O`, for which the Potency result is “inactive”.

Turning to `CC(=O)c1c(C(C)=O)c(C)n(-c2nc(-c3ccccc3)c(C)s2)c1C`, the Potency result was “inactive”.

For the compound `COc1ccccc1OCC(=O)Nc1cccc(S(=O)(=O)NC2=NCCCCC2)c1`, the Potency entry was “inactive”.

Turning to `CN(C(=O)COC(=O)/C=C/c1ccc2c(c1)OCO2)c1c(N)n(Cc2ccccc2)c(=O)[nH]c1=O`, the Potency result was “inactive”.

In the case of `CCOc1ccc(/C=C/C(=O)c2cc(Br)ccc(=O)c2O)cc1`, the Potency result was “inactive”.

Turning to `Cc1ccc(Sc2ccc(S(=O)(=O)Nc3ccc(C(=O)O)cc3)cc2)cc1C`, the Potency entry was “inactive”.
